Assay results as given in PubChem BioAssay AID1159580 (chemical genetic matrix, 2015).
Values joined by “and” are separate entries in the source; they are usually repeats but may differ in a detail not shown here. Equal entries are not always repeated. Screen size: about 5,500 compounds; about 2,000 (36%) were called active. About 18% were inconclusive and are not listed. Rule as the data show it: active = normalized growth mostly below about 0.91 (no sharp cut-off); inconclusive = no clear call, values can overlap the other calls; inactive = mostly above about 0.92. Some of the results follow.

Assay: chemical genetic growth profiling, strain panel (AID 1159580);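 also: tested at 20 µM; growth read once vehicle control cultures reached saturation at 30 °C; 1 = growth at the plate median or of vehicle wells; lower values mean less growth of the strain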
Conditions: growth OD

Measured: normalized growth

CCCCCCCCC(=O)NCc1ccc(O)c(OC)c1
inactive: S. cerevisiae deletion strains, locus YJR075W, strain HOC1, stronger effect = lower value 0.989 and 0.961 | S. cerevisiae deletion strains, locus YKL009W, strain mrt4, stronger effect = lower value 0.955 | S. cerevisiae deletion strains, locus YKL068W, stronger effect = lower value 0.986 | S. cerevisiae deletion strains, locus YKL085W, strain MDH1 (second series), stronger effect = lower value 0.987 | S. cerevisiae deletion strains, locus YKL085W, strain MDH1, stronger effect = lower value 0.987 | S. cerevisiae deletion strains, locus YKL160W, strain elf1, stronger effect = lower value 0.985 | S. cerevisiae deletion strains, locus YKL190W, strain CNB1, stronger effect = lower value 0.999 | S. cerevisiae deletion strains, locus YKR001C, strain vps1, stronger effect = lower value 0.983 | S. cerevisiae deletion strains, locus YKR026C, strain gcn3, stronger effect = lower value 0.979 | S. cerevisiae deletion strains, locus YKR091W, strain srl3, stronger effect = lower value 0.999 | S. cerevisiae deletion strains, locus YLL001W, strain dnm1, stronger effect = lower value 1 | S. cerevisiae deletion strains, locus YLL026W, stronger effect = lower value 1 | S. cerevisiae deletion strains, locus YLL041C, strain sdh2, stronger effect = lower value 1 | S. cerevisiae deletion strains, locus YLR027C, strain aat2, stronger effect = lower value 1.01 | S. cerevisiae deletion strains, locus YLR039C, strain RIC1, stronger effect = lower value 1 | S. cerevisiae deletion strains, locus YLR058C, strain SHM2, stronger effect = lower value 0.984 | S. cerevisiae deletion strains, locus YLR102C, strain apc9, stronger effect = lower value 0.987 | S. cerevisiae deletion strains, locus YLR113W, strain HOG1, stronger effect = lower value 1.01 | S. cerevisiae deletion strains, locus YLR221C, strain rsa3, stronger effect = lower value 1.01 | S. cerevisiae deletion strains, locus YLR258W, strain gsy2, stronger effect = lower value 0.989 | S. cerevisiae deletion strains, locus YLR262C, strain YPT6 (second series), stronger effect = lower value 1.02 | S. cerevisiae deletion strains, locus YLR262C, strain YPT6, stronger effect = lower value 1.01 | S. cerevisiae deletion strains, locus YLR268W, strain sec22, stronger effect = lower value 0.97 | S. cerevisiae deletion strains, locus YLR320W, strain mms22, stronger effect = lower value 0.997 | S. cerevisiae deletion strains, locus YLR330W, strain CHS5, stronger effect = lower value 0.985 | S. cerevisiae deletion strains, locus YLR342W, strain FKS1 (second series), stronger effect = lower value 0.966 | S. cerevisiae deletion strains, locus YLR342W, strain FKS1, stronger effect = lower value 1.03 | S. cerevisiae deletion strains, locus YLR357W, strain rsc2, stronger effect = lower value 1.12 | S. cerevisiae deletion strains, locus YLR370C, strain arc18, stronger effect = lower value 0.993 | S. cerevisiae deletion strains, locus YLR371W, strain rom2, stronger effect = lower value 0.985 | S. cerevisiae deletion strains, locus YLR384C, strain iki3, stronger effect = lower value 1 | S. cerevisiae deletion strains, locus YLR418C, strain cdc73, stronger effect = lower value 0.989 | S. cerevisiae deletion strains, locus YML016C, strain PPZ1, stronger effect = lower value 0.978 | S. cerevisiae deletion strains, locus YML032C, strain rad52, stronger effect = lower value 0.97 | S. cerevisiae deletion strains, locus YML120C, strain ndi1, stronger effect = lower value 0.992 | S. cerevisiae deletion strains, locus YML124C, strain tub3, stronger effect = lower value 0.975 | S. cerevisiae deletion strains, locus YMR058W, strain fet3, stronger effect = lower value 1 | S. cerevisiae deletion strains, locus YMR078C, strain ctf18, stronger effect = lower value 0.977 | S. cerevisiae deletion strains, locus YMR125W, strain sto1, stronger effect = lower value 1.05 | S. cerevisiae deletion strains, locus YMR129W, stronger effect = lower value 1.02 | S. cerevisiae deletion strains, locus YMR205C, strain PFK2, stronger effect = lower value 0.961 | S. cerevisiae deletion strains, locus YMR223W, strain ubp8, stronger effect = lower value 0.965 | S. cerevisiae deletion strains, locus YMR231W, strain pep5, stronger effect = lower value 1.01 | S. cerevisiae deletion strains, locus YMR263W, strain SAP30, stronger effect = lower value 0.998 | S. cerevisiae deletion strains, locus YMR307W, strain GAS1, stronger effect = lower value 1.07 and 0.979 | S. cerevisiae deletion strains, locus YNL067W, strain RPL9B, stronger effect = lower value 0.995 | S. cerevisiae deletion strains, locus YNL071W, strain lat1, stronger effect = lower value 0.976 | S. cerevisiae deletion strains, locus YNL128W, strain TEP1, stronger effect = lower value 0.999 and 0.969 | S. cerevisiae deletion strains, locus YNL153C, strain GIM3, stronger effect = lower value 0.997 | S. cerevisiae deletion strains, locus YNL175C, strain NOP13, stronger effect = lower value 0.972 | S. cerevisiae deletion strains, locus YNL183C, strain NPR1, stronger effect = lower value 0.93 | S. cerevisiae deletion strains, locus YNL197C, strain WHI3, stronger effect = lower value 0.963 | S. cerevisiae deletion strains, locus YNL209W, strain ssb2, stronger effect = lower value 0.995 | S. cerevisiae deletion strains, locus YNL224C, strain SQS1, stronger effect = lower value 0.984 | S. cerevisiae deletion strains, locus YNL233W, strain BNI4, stronger effect = lower value 0.988 | S. cerevisiae deletion strains, locus YNL248C, strain rpa49, stronger effect = lower value 1.06 | S. cerevisiae deletion strains, locus YNL250W, strain rad50, stronger effect = lower value 0.975 | S. cerevisiae deletion strains, locus YNL271C, strain bni1, stronger effect = lower value 0.983 | S. cerevisiae deletion strains, locus YNL298W, strain CLA4, stronger effect = lower value 0.966 | S. cerevisiae deletion strains, locus YNL307C, strain MCK1, stronger effect = lower value 0.955 | S. cerevisiae deletion strains, locus YNL322C, strain KRE1 (second series), stronger effect = lower value 0.998 | S. cerevisiae deletion strains, locus YNL322C, strain KRE1, stronger effect = lower value 0.994 and 0.983 | S. cerevisiae deletion strains, locus YNR049C, strain mso1, stronger effect = lower value 1.02 | S. cerevisiae deletion strains, locus YNR052C, strain pop2, stronger effect = lower value 0.992 | S. cerevisiae deletion strains, locus YOL006C, strain TOP1, stronger effect = lower value 0.927 | S. cerevisiae deletion strains, locus YOL012C, strain htz1 0.863 | S. cerevisiae deletion strains, locus YOL147C, strain pex11, stronger effect = lower value 0.991 | S. cerevisiae deletion strains, locus YOR001W, strain rrp6, stronger effect = lower value 1.01 | S. cerevisiae deletion strains, locus YOR061W, strain CKA2, stronger effect = lower value 0.988 | S. cerevisiae deletion strains, locus YOR069W, strain VPS5, stronger effect = lower value 0.983 | S. cerevisiae deletion strains, locus YOR070C, strain gyp1, stronger effect = lower value 0.982 | S. cerevisiae deletion strains, locus YOR080W, strain dia2, stronger effect = lower value 1.01 | S. cerevisiae deletion strains, locus YOR083W, strain WHI5 (second series), stronger effect = lower value 0.998 | S. cerevisiae deletion strains, locus YOR083W, strain WHI5, stronger effect = lower value 0.988 | S. cerevisiae deletion strains, locus YOR106W, strain vam3, stronger effect = lower value 1 | S. cerevisiae deletion strains, locus YOR136W, strain idh2, stronger effect = lower value 0.981 | S. cerevisiae deletion strains, locus YOR144C, strain elg1, stronger effect = lower value 0.989 | S. cerevisiae deletion strains, locus YOR184W, strain ser1, stronger effect = lower value 0.939 | S. cerevisiae deletion strains, locus YOR231W, strain MKK1, stronger effect = lower value 0.988 | S. cerevisiae deletion strains, locus YOR265W, strain rbl2, stronger effect = lower value 1.01 | S. cerevisiae deletion strains, locus YOR270C, strain vph1, stronger effect = lower value 0.969 | S. cerevisiae deletion strains, locus YOR290C, strain snf2, stronger effect = lower value 0.978 | S. cerevisiae deletion strains, locus YOR316C, strain cot1, stronger effect = lower value 0.98 | S. cerevisiae deletion strains, locus YPL051W, strain arl3, stronger effect = lower value 0.987 | S. cerevisiae deletion strains, locus YPL055C, strain LGE1, stronger effect = lower value 1.01 | S. cerevisiae deletion strains, locus YPL078C, strain atp4, stronger effect = lower value 0.969 | S. cerevisiae deletion strains, locus YPL106C, strain sse1, stronger effect = lower value 1.04 | S. cerevisiae deletion strains, locus YPL240C, strain hsp82, stronger effect = lower value 1 | S. cerevisiae deletion strains, locus YPL241C, strain CIN2, stronger effect = lower value 0.978 and 0.994 | S. cerevisiae deletion strains, locus YPL256C, strain CLN2, stronger effect = lower value 1 | S. cerevisiae deletion strains, locus YPR119W, strain clb2, stronger effect = lower value 0.989 | S. cerevisiae deletion strains, locus YPR141C, strain kar3, stronger effect = lower value 0.98 | S. cerevisiae deletion strains, locus YPR163C, strain tif3, stronger effect = lower value 0.989 | S. cerevisiae deletion strains, locus YPR167C, strain met16, stronger effect = lower value 0.986 | S. cerevisiae deletion strains, strain wtn01, stronger effect = lower value 0.984 | S. cerevisiae strains, strain wild type, stronger effect = lower value 1
